Measurements taken from the supplement of paper PMC4466140.

These binders were tested against AgAbp1 (assay: SPOT peptide array binding signal intensity (averaged, normalized) (arbitrary units (background-subtracted, floor 0; scale differs between SH3 domains)); higher = stronger binding of the SH3 domain to the peptide).
Method in brief: (§1)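 Spot intensities were captured after detection with anti-GST antibody, an HRP-linked anti-mouse secondary and luminol, and quantified with Genespotter. The probes were GST-fused SH3 domains from four yeast species, produced in E. coli BL21(DE3), purified on glutathione Sepharose and incubated at 10 μg/ml overnight at 4°C on cellulose-bound synthetic 15-mer peptides with cysteines replaced by serines. Binding signal is the normalized, background-subtracted spot intensity averaged over replicates, and its arbitrary units differ between domains.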
STKKPRPPVKSKPKH was tested, and the “SPOT peptide array binding signal intensity” value was 553.

Each binder was assayed against AgBbc1 in the same assay as above.
Method in brief: as §1
STKKPRPPVKSKPKH was tested, and the “SPOT peptide array binding signal intensity” value was 104.

These binders were tested against AgBem1-D1 in the same assay as above.
Method in brief: as §1
STKKPRPPVKSKPKH was tested, and the “SPOT peptide array binding signal intensity” value was 1.

Each binder was assayed against AgBzz1-D1 in the same assay as above.
Method in brief: as §1
With STKKPRPPVKSKPKH the “SPOT peptide array binding signal intensity” value was 72.

These binders were tested against AgBzz1-D2 in the same assay as above.
Method in brief: as §1
For STKKPRPPVKSKPKH, the “SPOT peptide array binding signal intensity” value was 38.

The binders below were run against AgCyk3 in the same assay as above.
Method in brief: as §1
With STKKPRPPVKSKPKH the “SPOT peptide array binding signal intensity” value was ≤ 0.

What follows are binders tested against AgFus1 in the same assay as above.
Method in brief: as §1
In the case of STKKPRPPVKSKPKH, the “SPOT peptide array binding signal intensity” value is reported as 9.

What follows are binders tested against AgHof1 in the same assay as above.
Method in brief: as §1
For STKKPRPPVKSKPKH, the “SPOT peptide array binding signal intensity” value was 1.25.

What follows are binders tested against AgHse1 in the same assay as above.
Method in brief: as §1
With STKKPRPPVKSKPKH the “SPOT peptide array binding signal intensity” value was 71.5.

These binders were tested against AgLsb1 in the same assay as above.
Method in brief: as §1
STKKPRPPVKSKPKH was tested, and the “SPOT peptide array binding signal intensity” value was ≤ 0.

What follows are binders tested against AgLsb4 in the same assay as above.
Method in brief: as §1
In the case of STKKPRPPVKSKPKH, the “SPOT peptide array binding signal intensity” value is reported as 4.

What follows are binders tested against AgMyo5 in the same assay as above.
Method in brief: as §1
With STKKPRPPVKSKPKH the “SPOT peptide array binding signal intensity” value was 3.25.

Each binder was assayed against AgNbp2 in the same assay as above.
Method in brief: as §1
For STKKPRPPVKSKPKH, the “SPOT peptide array binding signal intensity” value was 9.

What follows are binders tested against AgRvs167 in the same assay as above.
Method in brief: as §1
In the case of STKKPRPPVKSKPKH, the “SPOT peptide array binding signal intensity” value is reported as 1.83.

Each binder was assayed against AgSho1 in the same assay as above.
Method in brief: as §1
STKKPRPPVKSKPKH was tested, and the “SPOT peptide array binding signal intensity” value was 23.

The binders below were run against AgSla1-D1-D2 in the same assay as above.
Method in brief: as §1
For STKKPRPPVKSKPKH, the “SPOT peptide array binding signal intensity” value was 7.

The binders below were run against AgSla1-D3 in the same assay as above.
Method in brief: as §1
With STKKPRPPVKSKPKH the “SPOT peptide array binding signal intensity” value was ≤ 0.

Each binder was assayed against CaAbp1-D1 in the same assay as above.
Method in brief: as §1
For STKKPRPPVKSKPKH, the “SPOT peptide array binding signal intensity” value was 1410.

These binders were tested against CaAbp1-D2 in the same assay as above.
Method in brief: as §1
With STKKPRPPVKSKPKH the “SPOT peptide array binding signal intensity” value was 1100.

Each binder was assayed against CaBbc1 in the same assay as above.
Method in brief: as §1
In the case of STKKPRPPVKSKPKH, the “SPOT peptide array binding signal intensity” value is reported as 292.

What follows are binders tested against CaBem1-D1 in the same assay as above.
Method in brief: as §1
STKKPRPPVKSKPKH was tested, and the “SPOT peptide array binding signal intensity” value was 4.

These binders were tested against CaBzz1-D1 in the same assay as above.
Method in brief: as §1
For STKKPRPPVKSKPKH, the “SPOT peptide array binding signal intensity” value was 104.

These binders were tested against CaBzz1-D2 in the same assay as above.
Method in brief: as §1
For STKKPRPPVKSKPKH, the “SPOT peptide array binding signal intensity” value was 104.

These binders were tested against CaCyk3 in the same assay as above.
Method in brief: as §1
With STKKPRPPVKSKPKH the “SPOT peptide array binding signal intensity” value was 2.

Each binder was assayed against CaFus1 in the same assay as above.
Method in brief: as §1
STKKPRPPVKSKPKH was tested, and the “SPOT peptide array binding signal intensity” value was 29.

The binders below were run against CaHof1 in the same assay as above.
Method in brief: as §1
In the case of STKKPRPPVKSKPKH, the “SPOT peptide array binding signal intensity” value is reported as 1.25.

These binders were tested against CaHse1 in the same assay as above.
Method in brief: as §1
STKKPRPPVKSKPKH was tested, and the “SPOT peptide array binding signal intensity” value was ≤ 0.

Each binder was assayed against CaLsb1 in the same assay as above.
Method in brief: as §1
In the case of STKKPRPPVKSKPKH, the “SPOT peptide array binding signal intensity” value is reported as 0.5.

These binders were tested against CaLsb4 in the same assay as above.
Method in brief: as §1
With STKKPRPPVKSKPKH the “SPOT peptide array binding signal intensity” value was ≤ 0.

The binders below were run against CaMyo5 in the same assay as above.
Method in brief: as §1
For STKKPRPPVKSKPKH, the “SPOT peptide array binding signal intensity” value was 2.5.

The binders below were run against CaNbp2 in the same assay as above.
Method in brief: as §1
STKKPRPPVKSKPKH was tested, and the “SPOT peptide array binding signal intensity” value was 21.

The binders below were run against CaRvs167 in the same assay as above.
Method in brief: as §1
STKKPRPPVKSKPKH was tested, and the “SPOT peptide array binding signal intensity” value was 0.333.

These binders were tested against CaRvs167-3 in the same assay as above.
Method in brief: as §1
STKKPRPPVKSKPKH was tested, and the “SPOT peptide array binding signal intensity” value was 6.25.

The binders below were run against CaSho1 in the same assay as above.
Method in brief: as §1
STKKPRPPVKSKPKH was tested, and the “SPOT peptide array binding signal intensity” value was 19.5.

Each binder was assayed against CaSla1-D1-D2 in the same assay as above.
Method in brief: as §1
For STKKPRPPVKSKPKH, the “SPOT peptide array binding signal intensity” value was 318.

The binders below were run against CaSla1-D3 in the same assay as above.
Method in brief: as §1
For STKKPRPPVKSKPKH, the “SPOT peptide array binding signal intensity” value was ≤ 0.

Each binder was assayed against ScAbp1 in the same assay as above.
Method in brief: as §1
With STKKPRPPVKSKPKH the “SPOT peptide array binding signal intensity” value was 2130.

What follows are binders tested against ScBbc1 in the same assay as above.
Method in brief: as §1
With STKKPRPPVKSKPKH the “SPOT peptide array binding signal intensity” value was 5.5.

What follows are binders tested against ScBem1-D1 in the same assay as above.
Method in brief: as §1
In the case of STKKPRPPVKSKPKH, the “SPOT peptide array binding signal intensity” value is reported as 14.

What follows are binders tested against ScBzz1-D1 in the same assay as above.
Method in brief: as §1
With STKKPRPPVKSKPKH the “SPOT peptide array binding signal intensity” value was 4.5.

Each binder was assayed against ScBzz1-D2 in the same assay as above.
Method in brief: as §1
In the case of STKKPRPPVKSKPKH, the “SPOT peptide array binding signal intensity” value is reported as 13.

The binders below were run against ScCyk3 in the same assay as above.
Method in brief: as §1
With STKKPRPPVKSKPKH the “SPOT peptide array binding signal intensity” value was ≤ 0.

These binders were tested against ScFus1 in the same assay as above.
Method in brief: as §1
For STKKPRPPVKSKPKH, the “SPOT peptide array binding signal intensity” value was ≤ 0.

What follows are binders tested against ScHof1 in the same assay as above.
Method in brief: as §1
STKKPRPPVKSKPKH was tested, and the “SPOT peptide array binding signal intensity” value was ≤ 0.

What follows are binders tested against ScHse1 in the same assay as above.
Method in brief: as §1
For STKKPRPPVKSKPKH, the “SPOT peptide array binding signal intensity” value was 110.

These binders were tested against ScLsb1 in the same assay as above.
Method in brief: as §1
STKKPRPPVKSKPKH was tested, and the “SPOT peptide array binding signal intensity” value was 0.5.

What follows are binders tested against ScLsb2 in the same assay as above.
Method in brief: as §1
STKKPRPPVKSKPKH was tested, and the “SPOT peptide array binding signal intensity” value was 3.

These binders were tested against ScLsb3 in the same assay as above.
Method in brief: as §1
For STKKPRPPVKSKPKH, the “SPOT peptide array binding signal intensity” value was 153.

The binders below were run against ScLsb4 in the same assay as above.
Method in brief: as §1
STKKPRPPVKSKPKH was tested, and the “SPOT peptide array binding signal intensity” value was 1.

These binders were tested against ScMyo3 in the same assay as above.
Method in brief: as §1
For STKKPRPPVKSKPKH, the “SPOT peptide array binding signal intensity” value was 5.5.

These binders were tested against ScMyo5 in the same assay as above.
Method in brief: as §1
STKKPRPPVKSKPKH was tested, and the “SPOT peptide array binding signal intensity” value was ≤ 0.

The binders below were run against ScNbp2 in the same assay as above.
Method in brief: as §1
In the case of STKKPRPPVKSKPKH, the “SPOT peptide array binding signal intensity” value is reported as 22.

These binders were tested against ScPex13 in the same assay as above.
Method in brief: as §1
STKKPRPPVKSKPKH was tested, and the “SPOT peptide array binding signal intensity” value was ≤ 0.

What follows are binders tested against ScRvs167 in the same assay as above.
Method in brief: as §1
With STKKPRPPVKSKPKH the “SPOT peptide array binding signal intensity” value was ≤ 0.

What follows are binders tested against ScSho1 in the same assay as above.
Method in brief: as §1
With STKKPRPPVKSKPKH the “SPOT peptide array binding signal intensity” value was 269.

What follows are binders tested against ScSla1-D1-D2 in the same assay as above.
Method in brief: as §1
For STKKPRPPVKSKPKH, the “SPOT peptide array binding signal intensity” value was 34.5.

The binders below were run against ScSla1-D3 in the same assay as above.
Method in brief: as §1
STKKPRPPVKSKPKH was tested, and the “SPOT peptide array binding signal intensity” value was 16.8.

These binders were tested against SpAbp1-D1 in the same assay as above.
Method in brief: as §1
With STKKPRPPVKSKPKH the “SPOT peptide array binding signal intensity” value was 193.

These binders were tested against SpBbc1 in the same assay as above.
Method in brief: as §1
In the case of STKKPRPPVKSKPKH, the “SPOT peptide array binding signal intensity” value is reported as 8.

These binders were tested against SpBzz1-D1 in the same assay as above.
Method in brief: as §1
For STKKPRPPVKSKPKH, the “SPOT peptide array binding signal intensity” value was 47.
